# Data: PubChem BioAssay (NCATS)
# Inconclusive results are not listed. A number with no mark means an inactive call. The call rests on the fitted dose curve; in most records, active means well fitted cell-killing curve with a large enough effect; inconclusive means small, poorly fitted or top-dose-only effect; inactive means flat fitted curve, though single readings scatter.
# Assay: Cell Viability - H-4-II-E (AID 543); further: on the % scale 0 is the no-effect control and ±100 the full control effect; nearly all actives have a fitted effect of over 35% in size
# Conditions: H-4-II-E rat hepatoma viability; series mostly up to 92.2 µM; activity change, negative = cytotoxic: at the top concentration
# In short: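 qHTS, rat hepatoma H-4-II-E, 1500 cells/well; 40 hr compound exposure, 37 °C; CellTiter-Glo ATP luminescence after 20 min RT; AC50 by standard Hill fit.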
row,SMILES,"activity change, negative = cytotoxic"
1,Cc1ccccc1C#N,-12.8%
2,CCC=O,-3.17%
3,Oc1c(Cl)ccc(Cl)c1Cl,-11.8%
4,Cc1ccccc1C=O,-6.93%
5,CN(C)c1cccc(O)c1,-1.83%
6,Cc1ccc(S(=O)(=O)NC2CCCCC2)cc1,-17.6%
7,CCOC(=O)OCC,-1.43%
8,CC(C)(O)CCC(C)(C)O,-0.315%
9,O=Cc1ccccc1Cl,-0.754%
10,CCCCCCCCC/C=C/CC1CC(=O)OC1=O (stereo not given),7.69%
11,Cc1ccc2cccnc2c1,-1.44%
12,O=Cc1ccc(CO)o1,-3.61%
13,CCCC(Cl)CCCC(Cl)CCC(Cl)CCC(Cl)CCC(Cl)CCCC(Cl)CCC (stereo not given),-10.2%
14,Cc1ccc(C)o1,-6.71%
15,CCCCN(CCO)CCCC,-5.25%
16,C=C(C)C(=O)OCCCCCC,0.905%
17,CCOc1cccc(N)c1,-5.73%
18,COC(=O)CCCC(=O)OC,0.316%
19,O=C1CCCCC1,-4.06%
20,NC(=O)NC(N)=O,-0.985%

row,SMILES,"activity change, negative = cytotoxic"
1,CCOCCOCC,-0.544%
2,CC(C)N=C=NC(C)C,-5.7%
3,CC(C)=CCl,3.74%
4,CCC(C)(C)C(=O)O,-3.63%
5,Cc1ccc(C)c(N)c1,0.383%
6,CN(C)CCCCl,-3.13%
7,CCCCOCCOCCOCCCC,1.83%
8,CC/C=C/C#N,-5.96%
9,Cc1cccc2cccnc12,-2.8%
10,Cc1ccccc1C(=O)O,-5.01%
11,C/C(C=O)=C/c1ccccc1,-3.1%
12,O=[N+]([O-])c1c(Cl)cc(Cl)cc1Cl,2.41%
13,CC(=O)OC(C)=O,3.02%
14,CNC(=O)c1ccccc1,-4.62%
15,O=Cc1c(Cl)cccc1Cl,-0.328%
16,c1ccc(Oc2ccccc2)cc1,-5.01%
17,Clc1cc(Cl)cc(Cl)c1,-7.96%
18,Cc1ccc(C(C)(C)C)cc1,-0.741%
19,C=C(C)C(=O)OCC(C)O (stereo not given),7.76%
20,O=C(O)c1cc(Cl)cc(Cl)c1,-9.07%

# Assay: Cell Viability - SH-SY5Y (AID 544);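 further: 0% = DMSO alone and -100% = 100 µM tamoxifen; nearly all actives have a fitted effect of over 55% in size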
# Conditions: SH-SY5Y neuroblastoma cell viability; viability change, negative = cytotoxic: at 92.2 µM (top of the series)
# In short: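 SH-SY5Y, 1500 cells/well, 5 hr pre-incubation 37 °C; cpd 40 hr 37 °C; CellTiter-Glo 20 min RT; luminescence (ATP) read. qHTS concentration-response, Hill fit → AC50. Tamoxifen, doxorubicin as positive controls.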
row,SMILES,"viability change, negative = cytotoxic"
1,Cc1ccccc1C#N,-16.8%
2,CCC=O,-7.21%
3,Oc1c(Cl)ccc(Cl)c1Cl,-22.3%
4,Cc1ccccc1C=O,-3.19%
5,CN(C)c1cccc(O)c1,-6.57%
6,Cc1ccc(S(=O)(=O)NC2CCCCC2)cc1,-3.03%
7,CCOC(=O)OCC,-4.16%
8,CC(C)(O)CCC(C)(C)O,7.71%
9,O=Cc1ccccc1Cl,-10%
10,CCCCCCCCC/C=C/CC1CC(=O)OC1=O (stereo not given),-4.96%
11,Cc1ccc2cccnc2c1,-3%
12,O=Cc1ccc(CO)o1,-16.3%
13,CCCC(Cl)CCCC(Cl)CCC(Cl)CCC(Cl)CCC(Cl)CCCC(Cl)CCC (stereo not given),-11.9%
14,Cc1ccc(C)o1,-6.35%
15,CCCCN(CCO)CCCC,-3.23%
16,C=C(C)C(=O)OCCCCCC,-6.01%
17,CCOc1cccc(N)c1,-7.14%
18,COC(=O)CCCC(=O)OC,-1.71%
19,O=C1CCCCC1,-5.53%
20,NC(=O)NC(N)=O,1.98%

row,SMILES,"viability change, negative = cytotoxic"
1,CCOCCOCC,-1.46%
2,CC(C)N=C=NC(C)C,-10.2%
3,CC(C)=CCl,-0.502%
4,CCC(C)(C)C(=O)O,-15.1%
5,Cc1ccc(C)c(N)c1,-1.94%
6,CN(C)CCCCl,-5.32%
7,CCCCOCCOCCOCCCC,-0.502%
8,CC/C=C/C#N,-12.2%
9,Cc1cccc2cccnc12,5.13%
10,Cc1ccccc1C(=O)O,-16.1%
11,C/C(C=O)=C/c1ccccc1,1.25%
12,O=[N+]([O-])c1c(Cl)cc(Cl)cc1Cl,8.58%
13,CC(=O)OC(C)=O,0.847%
14,CNC(=O)c1ccccc1,-11.8%
15,O=Cc1c(Cl)cccc1Cl,1.5%
16,c1ccc(Oc2ccccc2)cc1,-0.0253%
17,Clc1cc(Cl)cc(Cl)c1,0.246%
18,Cc1ccc(C(C)(C)C)cc1,3.15%
19,C=C(C)C(=O)OCC(C)O (stereo not given),-5.07%
20,O=C(O)c1cc(Cl)cc(Cl)c1,-12.6%

# Assay: Cell Viability - Renal Proximal Tubule (AID 545);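 further: 0% = DMSO only and -100% = 100 µM tamoxifen; nearly all actives have a fitted effect of over 40% in size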
# Conditions: renal proximal tubule cells viability, primary cells of rat origin; series mostly up to 91.7 µM; activity change, negative = cytotoxicity: at the top concentration
# In short: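 In this qHTS format, normal rat kidney-derived proximal tubule cells in complete culture medium receive compound titrations, then sit 40 hours at 37 °C before luciferase-based ATP quantitation; potency is reported as AC50 from concentration-response curves.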
row,SMILES,"activity change, negative = cytotoxicity"
1,Cc1ccccc1C#N,0.906%
2,CCC=O,-6.33%
3,Oc1c(Cl)ccc(Cl)c1Cl,1.7%
4,Cc1ccccc1C=O,-3.56%
5,CN(C)c1cccc(O)c1,2.67%
6,Cc1ccc(S(=O)(=O)NC2CCCCC2)cc1,-6.44%
7,CCOC(=O)OCC,-9.98%
8,CC(C)(O)CCC(C)(C)O,-3.9%
9,O=Cc1ccccc1Cl,-2.51%
10,CCCCCCCCC/C=C/CC1CC(=O)OC1=O (stereo not given),-24%
11,Cc1ccc2cccnc2c1,-5.39%
12,O=Cc1ccc(CO)o1,-10.5%
13,CCCC(Cl)CCCC(Cl)CCC(Cl)CCC(Cl)CCC(Cl)CCCC(Cl)CCC (stereo not given),-7.23%
14,Cc1ccc(C)o1,-6.14%
15,CCCCN(CCO)CCCC,-11.3%
16,C=C(C)C(=O)OCCCCCC,-5.55%
17,CCOc1cccc(N)c1,2.77%
18,COC(=O)CCCC(=O)OC,-5.99%
19,O=C1CCCCC1,-11%
20,NC(=O)NC(N)=O,8.4%

row,SMILES,"activity change, negative = cytotoxicity"
1,CCOCCOCC,-3.38%
2,CC(C)N=C=NC(C)C,-8.44%
3,CC(C)=CCl,10.1%
4,CCC(C)(C)C(=O)O,-1.47%
5,Cc1ccc(C)c(N)c1,-4.19%
6,CN(C)CCCCl,-11.3%
7,CCCCOCCOCCOCCCC,2.05%
8,CC/C=C/C#N,-14%
9,Cc1cccc2cccnc12,-0.457%
10,Cc1ccccc1C(=O)O,1.96%
11,C/C(C=O)=C/c1ccccc1,-9.1%
12,O=[N+]([O-])c1c(Cl)cc(Cl)cc1Cl,-1.15%
13,CC(=O)OC(C)=O,-11.8%
14,CNC(=O)c1ccccc1,-3.92%
15,O=Cc1c(Cl)cccc1Cl,-4.16%
16,c1ccc(Oc2ccccc2)cc1,3.6%
17,Clc1cc(Cl)cc(Cl)c1,2.92%
18,Cc1ccc(C(C)(C)C)cc1,-1.93%
19,C=C(C)C(=O)OCC(C)O (stereo not given),-0.024%
20,O=C(O)c1cc(Cl)cc(Cl)c1,-19.7%
